Screening data deposited in PubChem BioAssay by National Center for Advancing Translational Sciences (NCATS).
Giardia FBPA inh = inhibitors of Giardia lamblia fructose-1,6-bisphosphate aldolase. 290,000 compounds, 0.71% hits. Potency, µM (series often up to 59.6 µM), for inactives: at the highest dose activity, negative = inhibition, hits mostly inhibitors. purified Giardia FBPA; active = well fitted inhibition curve with a large enough effect; inconclusive = small, poorly fitted or top-dose-only effect, or effect the other way; note: nearly all actives have a fitted effect of over 55% in size
Target sequence (A8B2U2 whole entry, looked up): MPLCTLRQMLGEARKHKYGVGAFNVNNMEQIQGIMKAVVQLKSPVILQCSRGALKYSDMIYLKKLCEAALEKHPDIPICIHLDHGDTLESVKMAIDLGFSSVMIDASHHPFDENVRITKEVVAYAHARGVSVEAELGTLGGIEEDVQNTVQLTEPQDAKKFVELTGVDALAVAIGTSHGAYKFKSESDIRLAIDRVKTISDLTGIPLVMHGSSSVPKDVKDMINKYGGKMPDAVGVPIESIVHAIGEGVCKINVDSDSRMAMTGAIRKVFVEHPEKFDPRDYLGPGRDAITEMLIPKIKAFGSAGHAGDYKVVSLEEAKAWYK
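40 nM FBPA preincubated 10 min at RT with compound (up to 57.5 uM final), then substrate plus GAPDH/TPI/NAD/arsenate coupling and diaphorase/resazurin added. Fluorescence read after 20 min at RT, 525/598 nm.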
FMDV antiviral = blocks foot and mouth disease virus. FMDV antiviral cell-based qHTS. Potency, µM (titrated, usually from 57.9 µM), without a hit: at the top dose activity change, negative = inhibition, hits mostly inhibitors. 410,000 compounds, 1.2% hits; calls by dose curve; tested in HEK293T cells; note: read-out not given here; nearly all actives have a fitted effect of over 45% in size
VACV Venus inh = inhibitors of vaccinia virus (Venus reporter) | Vaccinia virus Venus reporter expression, fluorescence | Potency, µM (series often up to 36.5 µM), inactives show top-dose activity change, negative = inhibition, usual class: inhibitors | 330,000 compounds, 0.46% hits | AID 720580; calls by dose curve; tested in A549 cells; note: nearly all actives have a fitted effect of over 30% in size
Vaccinia mCherry = inhibitors of vaccinia virus infection (mCherry reporter signal); Potency, µM (series often up to 36.5 µM), without a hit: at the highest dose activity change, negative = inhibition, hits mostly inhibitors; 310,000 compounds, 0.63% hits; Vaccinia virus mCherry reporter infection, fluorescence; calls by dose curve; tested in A549 cells; note: nearly all actives have a fitted effect of over 35% in size
Numbers without * were called inactive; i = inactive; ? = inconclusive; nt = no result given; ! = not active in a repeat; [ ] = dose if it differs, or a comment. Most compounds without a hit are left out; they make up all but 2.2% or so of the library. % is set by controls: 0 for no effect and ±100 for the full control effect; potency is the fitted concentration of half-maximal effect.

SMILES | Giardia FBPA inh | FMDV antiviral | VACV Venus inh | Vaccinia mCherry
Clc1ccc(-c2noc(CSc3nnc(-c4ccncc4)n3-c3ccccc3)n2)cc1 | 3.1% | 25.1µM* | nt | nt
Cc1ccc(Cl)cc1N1CCN(C(=O)c2cc3c(=O)n(C)c4ccccc4c3n2C)CC1 | 1.6% | 8.91µM* | -25.1% | ?
Cc1csc(N/N=C/c2c(F)cccc2Cl)n1 | -13.2% | 44.9% | 5.01µM* | 3.55µM*
COc1ccc2cc3cc(C(=O)N4CCN(Cc5ccc6c(c5)OCO6)CC4)oc3nc2c1 | -0.5% | 22.4µM* | ? | -5.4%
COc1cc(CNCCCN2CCOCC2)cc(Br)c1OCc1ccc(Cl)cc1 | 12.2% | 39.8µM* | nt | nt
Cc1cccc2c1N(Cc1ccccc1OCCC(C)C)C(=O)C2=O | nt | 0.0% | -26.7% | -27.8%
COc1cc2nc(CCNCc3ccccc3)nc(NC3CCN(C)CC3)c2cc1OC | nt | nt | -15.6% | i
O=C(NCc1nnc2n1CCN(Cc1ccnc3ccccc13)CC2)c1cccc(F)c1 | nt | -1.3% | -13.7% | -12.5%
CN1CCN(c2ccc(NC(=O)COc3cccc4ccccc34)cc2)CC1 | 0.5% | -12.2% | 3.5% | ?
Cc1oc(-c2ccc(Cl)cc2)nc1CN1CCCC(C(=O)N2CCN(C(=O)c3ccco3)CC2)C1 (configuration not stated) | 5.8% | 14.1µM* | ? | ?
CSCC[C@@H]1NC(=O)[C@@H](NC(=O)[C@H](CCCNC(=N)N)NC(=O)[C@H](CC(C)C)NC(=O)[C@H](CCSC)NC(=O)[C@H](CC(=O)O)NC(=O)[C@H](Cc2ccccc2)NC(=O)[C@@H](N)CC(=O)O)CSSC[C@@H](C(=O)N[C@@H](Cc2c[nH]c3ccccc23)C(=O)N[C@@H](CCC(N)=O)C(=O)N[C@@H](Cc2ccc(O)cc2)C(=O)O)NC(=O)[C@@H]2CCCN2C(=O)[C@H](CCCNC(=N)N)NC(=O)[C@H](Cc2ccccc2)NC(=O)[C@H](C(C)C)NC(=O)[C@H](CCCNC(=N)N)NC(=O)CNC(=O)[C@H](CC(C)C)NC1=O | 1.5% | nt | nt | nt
O=C(Cc1ccc(-c2ccccc2)cc1)NO | nt | nt | -18.8% | -19.4%
Cc1ncc2c(c1CNC(=O)c1ccc3c(c1)OCO3)CCN(C(=O)c1ccoc1)C2 | nt | 3.3% | 1.6% | -9.6%
COc1cccc(CC2(CO)CCCN(Cc3[nH]c4ccc(C)cc4c3C)C2)c1 (configuration not stated) | -2.8% | 7.0% | ? | 11.2µM*
CCn1nc(C)c(CN2CCC3(CCC(CNC(=O)c4ccccc4)O3)CC2)c1C (configuration not stated) | nt | -11.4% | -5.7% | -5.6%
COc1ccc([N+](=O)[O-])c(S(=O)(=O)c2ccc(Cl)cc2)n1 | -4.4% | 12.6µM* | 10µM* | ?
CC(C)c1ccc(N(C(=O)c2snc(C(N)=O)c2N)C(C(=O)NCC2CCCO2)c2ccc(N(C)C)cc2)cc1 (configuration not stated) | 3.1% | 17.8µM* | ? | ?
COc1ccccc1Nc1nc(-c2c(C)nc3ncccn23)cs1 | -3.4% | 14.1µM* | -29.0% | ?
N#Cc1cc(-c2ccccc2)[nH]c1-c1nccc2ccccc12 | -9.1% | 28.2µM* | ? | ?
O=C(Nc1ccc(Cl)c(S(=O)(=O)N2CCOCC2)c1)c1cn2ccccc2n1 | 3.6% | 20µM* | 1.2% | i
Cc1c(C(=O)NCCCN2CCCC2=O)oc2ccc(S(=O)(=O)N3CCOCC3)cc12 | 9.9% | 2.7% | nt | nt
COc1ccc(CC(=O)Nc2cccc(-c3nnc(-c4cccc(C)c4)o3)c2)cc1OC | -1.6% | 39.8µM* | ? | -6.9%[1.46 µM]
Cc1nc2sc(-c3ccccc3)cc2c(=O)n1-n1cccc1 | 0.4% | -16.0% | -8.1% | nt
CC[C@@H](CO)NC(=O)[C@H]1C=C2c3cccc4c3c(cn4C)C[C@H]2N(C)C1 | ? | -19.5% | nt | nt
CN1CCCN(C(=O)[C@@H]2C[C@@H](Sc3nc4ccccc4[nH]3)CN2Cc2ccc(-c3ccccc3)cc2)CC1 | nt | -4.3% | -13.6% | -18.7%
SMILES | Giardia FBPA inh | FMDV antiviral | VACV Venus inh | Vaccinia mCherry
Cc1ccc2c(c1)ncc[n+]2CC(=O)c1ccc(Cl)cc1Cl | nt | nt | -27.1% | 43.2%
COc1cccc(C(=O)Nc2nc(-c3ccc(S(=O)(=O)N4CCOCC4)cc3)cs2)c1 | 1.9% | ? | -26.5% | -25.4%
COc1cc2c(cc1OC)/C(=C/c1ccc(N(C)C)cc1)C=C2 | nt | nt | -18.3% | -7.0%
CN(C)c1ccc(Nc2nc(N)c3ccccc3n2)cc1 | ? | 7.08µM* | -27.0% | ?
O=C(c1ccc2c(=O)n(Cc3ccco3)c(=S)[nH]c2c1)N1CCN(Cc2ccc3c(c2)OCO3)CC1 | nt | nt | ? | -21.9%
COc1cc(=O)n2c(c1C(=O)NCc1nonc1C)CCN(Cc1c[nH]c3ccccc13)CC2 | nt | -5.1% | -8.7% | -7.5%
O=c1c2ccccc2nc(/C=C/c2ccc([N+](=O)[O-])o2)n1-c1ccc(O)cc1 | -1.8% | ? | -24.8% | 3.55µM*
Cc1ccc(C)c(NC(=O)CN(C)C(=O)c2cccc(S(=O)(=O)N3CCCC3)c2)c1 | nt | 23.6% | -4.0% | -13.4%
COc1ccc(CCn2c(=S)[nH]c(=O)c3cccnc32)cc1OC | nt | nt | -29.4% | -16.5%
C=C1CCC[C@]2(C)C[C@H]3OC(=O)C(CNC(CC)CO)[C@H]3CC12 (some centres not stated) | -1.6% | -22.4% | 7.08µM* | 7.08µM*
N#CC(C#N)=NNc1ccc(S(=O)(=O)N2CCCC2)cc1 | 28.2% | 31.6µM* | -10.5% | i
O=C(N/N=C/CCc1ccccc1)c1ccc(CN2c3cccc4cccc(c34)S2(=O)=O)cc1 | 4.1% | 39.8µM* | -15.7% | -19.8%
O=C(O)c1ccc(N/N=C/c2c(F)cccc2Cl)cc1 | 0.0% | 31.6µM* | nt | nt
COc1cc(-c2cc(N)n(S(=O)(=O)c3ccc(F)cc3)n2)cc(OC)c1OC | -14.0% | ? | ? | -28.9%
COc1cc(OC)cc(-c2cc3nc(C)c(CCC(=O)O)c(C)n3n2)c1 | -2.3% | 1.41µM* | -9.7% | 9.3%
COC(=O)N/N=C/c1c(C)c(C(=O)c2ccc(F)cc2)n2ccccc12 | -6.7% | 35.5µM* | -10.1% | i
COCCn1c(SCCOc2ccccc2)nc2ccccc2c1=O | -1.0% | 25.1µM* | -9.8% | -19.3%
O=C(Nc1ccc(Cc2ccncc2)cc1)c1ccc([N+](=O)[O-])o1 | 0.2% | 10.1% | ? | 10µM*
O=C(N/N=C/c1ccc(Sc2nc3ccccc3[nH]2)o1)c1ccncc1 | -0.1% | -21.5% | -9.2% | -2.2%
CCc1cc(C(=O)NCC2Cc3cccc(-c4ccc(C(=O)OC)cn4)c3O2)no1 (configuration not stated) | nt | -5.1% | -2.3% | -14.6%
O=C(Nc1cccc(Cl)c1)C1C2CCC3C(CCC21)C3(Cl)Cl (configuration not stated) | -9.0% | 39.8µM* | ? | -14.6%
CC(=O)N1c2ccc(S(=O)(=O)NCC3CCC(C(=O)Nc4ccc(F)cc4)CC3)cc2CC1C (configuration not stated) | nt | 35.5µM* | -22.6% | -18.3%
C=CCn1c(SCC)nc2ccccc2c1=O | nt | nt | -14.2% | 13.9%
COc1ccc(-n2nc(C#N)c(Cl)cc2=O)cc1 | -1.6% | 22.4µM* | 10µM* | 11.2µM*
COc1ccccc1N=c1scc(-c2ccc(S(=O)(=O)N3CCCC3)cc2)n1C | nt | 2.82µM* | ? | -19.2%[7.34 µM]
COC(=O)c1cn([C@@H]2C[C@@H](C(=O)Nc3cccc(SC)c3)N(C3CCCCCC3)C2)nn1 | nt | -11.6% | -3.9% | -3.7%
O=C(Nc1ccc(S(=O)(=O)N2CCOCC2)cc1)c1ccc([N+](=O)[O-])o1 | -19.6% | -14.4% | 17.8µM* | ?
CCOC(=O)c1ccc(N2C(=O)c3n[nH]c(-c4cccs4)c3C2c2ccc(OC)cc2OC)cc1 (configuration not stated) | nt | ? | ? | 12.6µM*
CCc1cccc(NC(=O)c2ccc3c(=O)n4nc(Nc5ccccc5OC)sc4nc3c2)c1 | nt | 0.0% | 3.98µM* | 3.98µM*
O=C(Nc1cc(Cl)cc(Cl)c1)c1cnn2c1NC(=C1CC1)C=C2C(F)F | nt | nt | -7.7% | -7.6%
